Keap1-Nrf2 PPI – disrupts human Keap1 binding to Nrf2 peptide | Q14145 | Keap1 Kelch-Nrf2 peptide fluorescence polarization, 1536-well | inhibition, % at 9.4 µM | 340,000 tested, 0.15% active; in the data active means inhibition above about 12%;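 further: human Keap1 Kelch domain with fluorescein labeled Nrf2 9mer peptide probe; 0% = neutral control wells and 100% = peptide positive control; higher means more block of Keap1 binding to Nrf2 peptide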
Target sequence (Q14145 whole entry, looked up, the tested form may be a part): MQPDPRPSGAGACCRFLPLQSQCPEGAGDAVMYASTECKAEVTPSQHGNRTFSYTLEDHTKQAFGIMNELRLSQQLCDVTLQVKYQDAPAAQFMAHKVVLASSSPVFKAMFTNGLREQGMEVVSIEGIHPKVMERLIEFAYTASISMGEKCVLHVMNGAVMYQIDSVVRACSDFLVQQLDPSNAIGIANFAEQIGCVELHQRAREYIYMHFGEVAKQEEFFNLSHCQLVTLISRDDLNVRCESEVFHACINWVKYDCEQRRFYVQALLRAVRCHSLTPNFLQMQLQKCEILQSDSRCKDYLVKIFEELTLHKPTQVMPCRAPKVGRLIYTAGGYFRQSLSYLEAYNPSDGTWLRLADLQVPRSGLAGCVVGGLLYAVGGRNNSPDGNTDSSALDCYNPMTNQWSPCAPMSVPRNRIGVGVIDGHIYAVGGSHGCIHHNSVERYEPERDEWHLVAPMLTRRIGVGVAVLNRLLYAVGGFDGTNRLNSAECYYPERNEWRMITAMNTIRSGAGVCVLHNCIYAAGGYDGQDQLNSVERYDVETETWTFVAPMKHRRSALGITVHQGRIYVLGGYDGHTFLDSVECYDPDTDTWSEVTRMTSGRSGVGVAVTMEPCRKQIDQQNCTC
LANA-H2B inh – blocks KSHV LANA binding to histone H2A/H2B | Q9QR71 | cell-free LANA-H2A/H2B peptide, fluorescence polarization | inhibition, % (test concentration not listed) | 320,000 tested, 0.6% active; in the data active means inhibition mostly above about 10%, no sharp cut-off; inactive means mostly below about 6.7%
LANA DNA inh – KSHV C-LANA DNA binding inhibition; MBP-C-LANA/FAM-LBS DNA binding, fluorescence polarization; inhibition, % at 9 µM; 340,000 tested, 0.078% active; AID 504423;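 active means highest replicate inhibition at or above 60% at 9 µM, even if other replicates fall short; inactive means all replicates below 60% inhibition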;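 further: 0% = neutral control wells and 100% = 4 µM acridine orange control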
cardiac RTF act – cardiac RTF calcium sensitization. AID 493008. 340,000 tested, 0.24% active. IANBD-labeled TnC RTF fluorescence at EC20 calcium; 0% EC20 calcium, 100% full calcium. activation, % at 7.2 µM;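 active means activation above the mean over all tested compounds plus 3 SD, cut at about 30% in these data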;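 further: rise in fluorescence read as greater calcium sensitivity of cardiac thin filaments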
Cardiac RTF inh – cardiac RTF calcium desensitization | 340,000 tested, 0.12% active | IANBD-labeled cardiac RTF, Ca2+ fluorescence | P19429+P45379 | inhibition, % at 7.15 µM | AID 493244;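 active means inhibition above the mean inhibition of all tested compounds plus 3 SD, cut at about 17% in these data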;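 further: assay run at fixed EC70 calcium of 1.6 mM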
Numbers without * were called inactive; i = inactive; / = no result given; + = active, no number. Only some compounds are listed: those with a hit (about 0.98% of all), similar ones and a draw of the others.

SMILES	Keap1-Nrf2 PPI	LANA-H2B inh	LANA DNA inh	cardiac RTF act	Cardiac RTF inh
Cc1ccc(C)c(OCCC(=O)OCC(=O)N2c3ccccc3NC(=O)C2(C)C)c1	-4.0	12.3*	-0.6	5.2	-2.9
CC(/C=C1\SC(=S)N(CCCC(=O)Nc2ccc(C(=O)O)cc2)C1=O)=C\c1ccccc1	-3.4	2.6	85.2*	-1.7	-2.8
Cc1cc(C2C(C#N)=C(N)SC(N)=C2C#N)c(C)s1	-44.8	-11.0	-5.0	41.1*	-96.1
Cc1c(C(=O)Nc2ccc(F)cc2)cn2c(nc3ccccc32)c1C#N	-2.9	97.0*	2.8	0.0	0.7
CCCc1c(C(=O)NNc2ccccc2OC)cnn1-c1ccccc1	-3.2	17.8*	-0.7	0.3	1.7
CCOc1ccccc1N	4.4	23.1*	-1.7	-6.8	-1.1
COc1ccccc1N1C(=O)c2cccc3c(N(C)CCO)ccc(c23)C1=O	10.0	15.0	47.6	51.6*	-63.2
COc1ccc(S(=O)(=O)NCc2ccc(C(=O)N3CCc4ccccc4C3)cc2)cc1	0.8	-3.7	-1.4	1.6	-14.7
CCCCN(C(=O)C1CC(=O)N(c2ccc3c(c2)OCCO3)C1)c1c(N)n(CCC)c(=O)[nH]c1=O (configuration not stated)	-3.7	1.7	-1.1	-1.2	2.8
CC(NC(=O)c1c(Cl)cnn1C)C1CCCO1 (configuration not stated)	-4.4	-0.3	1.0	0.9	-7.3
O=C([C@H](Cc1ccccc1)N1C(=O)c2ccccc2C1=O)N1CCOCC1	-10.3	-1.1	0.4	-4.2	6.0
Cc1ccc(OCc2nnc(SCC(=O)CC(=O)Nc3ccccc3)o2)cc1	-5.4	17.3*	0.3	4.3	0.0
O=C(c1cccnc1)N1N=C(C2CC2)CC1(O)C(F)(F)F (configuration not stated)	-4.4	11.4*	-1.2	0.2	-4.4
CCCN(Cc1ccc(C)cc1)C(=O)c1ccc(CNS(=O)(=O)c2ccc(C(C)=O)cc2)cc1	-7.5	i	-1.1	1.1	-4.2
COc1ccc(OC)c(NC(=O)c2cc(-c3cc(Cl)ccc3O)n[nH]2)c1	5.4	-2.4	1.4	0.3	6.5
CC(C)(C)OC(=O)C[C@@H]1C/C=C\C[C@H](CC(=O)N[C@H](CO)Cc2ccccc2)C(=O)N[C@H](Cc2ccccc2)COC1=O	4.3	-2.4	-0.4	-2.0	1.7
CCC/C(C#Cc1ccc(N(C)C)cc1)=C1/c2ccccc2C(=O)N1c1ccccc1	-5.2	-5.4	5.0	114.2*	-60.5
Cc1ccc(CC(=O)Nc2nc3ccccc3s2)cc1	3.5	23.9*	-3.7	-1.1	2.7
CC(=O)Nc1ccc2nc(NC(=O)c3ccc([N+](=O)[O-])o3)sc2c1	-1.6	-1.2	-1.1	-7.2	-3.2
O=C(CSc1nnnn1-c1cccc2ccccc12)Nc1ccc(N2CCOCC2)c(Cl)c1	-3.7	15.2*	-0.1	7.5	-6.4
COc1ccc(/C=C/c2cccc[n+]2C)c(O)c1	-6.1	2.4	-5.2	-9.6	-3.5
NNc1nnc2c3cc(F)ccc3n(Cc3ccccc3)c2n1	-1.2	0.1	61.8*	5.4	-10.8
COc1cc(/C=N/N2CCN(C3c4ccccc4-c4ccccc43)CC2)ccc1O	-3.8	25.5*	-0.7	-5.0	2.4
COc1ccc(CCn2c(S)nc3ccccc3c2=O)cc1	-4.3	0.4	-4.8	-6.0	-7.5
CC(C)(C)C(=O)N1CCCC1C(=O)O (configuration not stated)	-1.3	27.6*	-0.1	9.4	-11.7
SMILES	Keap1-Nrf2 PPI	LANA-H2B inh	LANA DNA inh	cardiac RTF act	Cardiac RTF inh
Cc1cc(C)n(-c2ccc(NC(=O)C3CCCCN3C(=O)c3ccoc3)cc2)n1 (configuration not stated)	2.2	54.7*	-0.1	7.6	-5.7
C[C@H]1C[C@H]2[C@@H]3CCC4=CC(=O)C=C[C@]4(C)[C@@]3(F)[C@@H](O)C[C@]2(C)[C@@]1(O)C(=O)CO	1.8	9.5	0.1	-2.0	7.4
Cc1cc(C)cc(NC(=O)N2CCCN(c3ncccc3[N+](=O)[O-])CC2)c1	-2.1	14.1*	-0.1	-4.1	2.4
CC(C)NC(=O)c1ccc(NC(=O)CC2SC(N3CCCCC3)=NC2=O)cc1 (configuration not stated)	-2.8	-4.3	-0.3	0.3	-1.0
Cc1ccoc1C(=O)N1CCN(C(=O)c2occc2C)CC1	-4.0	-3.0	0.1	-4.5	-10.1
COc1ccc(OC)c(NC(=O)CSc2nc3scc(C)c3c(=O)[nH]2)c1	0.5	-1.8	0.0	-2.8	0.5
CCCCCCNC(=O)C(C#N)c1nc2ccccc2nc1N1CCCC1 (configuration not stated)	-0.6	154.5*	1.0	38.1*	4.7
CCCCCN(C(=O)CCC(=O)OCC(=O)c1cccc(OC)c1)c1c(N)n(CCCC)c(=O)[nH]c1=O	1.8	3.7	-0.6	-3.3	-5.1
COc1ccccc1CNC(=O)Cn1cccc1C(=O)c1ccccc1C	-0.1	0.2	0.2	6.4	-4.3
O=C(Nc1nc(-c2ccccc2)cs1)C1c2ccccc2Oc2ccccc21	-3.9	46.1*	0.7	0.1	0.1
FC(F)Sc1ccc(NC(=S)N2CCN(c3ccccn3)CC2)cc1	-0.5	/	1.7	-1.2	-3.1
Cc1ccc(S(=O)(=O)n2c([N+](=O)[O-])cnc2C)cc1C	-1.7	12.4*	0.8	3.1	-6.2
CCNC(=S)Nc1ccc2ncoc2c1	1.7	31.4*	-0.3	4.1	-8.3
N#Cc1c2nc3ccccc3nc2n2cc(NC(=O)c3ccc(F)cc3)ccc12	-3.0	/	11.6	9.7	-16.9
Cc1nn(C)c(C)c1NC(=O)COc1ccc(Cl)cc1Br	-5.5	3.5	1.0	3.5	-4.5
CC1(C)c2ccccc2N2CC(=O)N(CC(N)=O)C21C (configuration not stated)	-71.1	-57.6	-6.9	39.7*	-44.7
CCOc1ccc(S(=O)(=O)N2CCOCC2)cc1NC(=O)CN1C(=O)NC(C)(c2ccc(C)cc2)C1=O (configuration not stated)	-5.4	/	2.2	0.4	2.5
COc1ccc(NC(=O)C2C3C=CC4(O3)C2C(=O)N(CCCN2CCCC(C)C2)C4C(=O)NC2CCCCC2)cc1 (configuration not stated)	-3.5	1.5	0.9	-3.6	-9.9
CSc1ccc(CN(C)C(=O)c2cc(=O)[nH]c3ccccc23)cc1	-3.8	0.7	-0.6	-5.8	-6.9
CCOc1ccc(CC(=O)Nc2nccs2)cc1OCC	0.2	20.7*	-0.6	-3.0	-4.5
N#C/C(=C\c1ccc(N2CCOCC2)o1)C(=O)NCC1CCCO1 (configuration not stated)	-125.5	-38.1	-34.2	53.3*	-78.3
Cc1cc(OCC(=O)NCc2ccccn2)c2c(C)c(Cc3ccccc3)c(=O)oc2c1	-8.1	0.9	-0.4	-2.5	2.5
c1ccc(CCOn2ccnc2)cc1	-2.3	3.0	-2.4	-4.3	-5.4
O=C(NCCOc1ccccc1)c1ccccc1SCC(=O)N1CCCC1	0.9	2.5	0.5	-3.6	9.1
Clc1ccc(-c2ccnc(-n3cccc3)n2)s1	-6.6	29.6*	0.2	8.8	-22.2
COc1ccc(CNC(=O)CN2C(=O)c3ccc([N+](=O)[O-])cc3C2=O)cc1	-2.8	23.0*	-0.2	-3.9	1.7
